Data from PubChem BioAssay (NCATS).
Records with an inconclusive call do not appear. A call without a number means that no potency is given here. Active and inactive are the calls of the source. Calls follow the shape of the full dose curve.

Target: Estrogen receptor (Homo sapiens) (UniProt P03372)
Assay: qHTS assay for small molecule agonists of estrogen receptor alpha signaling (AID 588514); also: nearly all actives have a fitted effect of over 70% in size
Conditions: ER-alpha-UAS-bla HEK293, beta-lactamase ratio, 18 h; series mostly up to 76.8 µM
Excerpt: NIH Chemical Genomics Center [NCGC]
U.S. Environmental Protection Agency [EPA]
National Institutes of Environmental Health Sciences [NIEHS]
National Toxicology Program [NTP]
Estrogen receptor alpha (ER-alpha) is an important member of nuclear hormone receptors. ER-alpha plays important role in breast cancer as well as in other women's health issues. The majority of breast cancers is estrogen receptor (ER) positive and depends on estrogen for growth. There is also growing concern for some of environmental chemicals which may contribute the increasing the incidence of breast cancer. Therefore, it is important to understand the effect of environmental chemicals in ER-alpha signaling pathway.
NCGC Assay Protocol Summary
Using a beta-lactamase reporter-gene under control of the ER response element, a cell-based assay [ER-alpha-UAS-bla GripTiteTM cell-Based Assay from Invitrogen] was used to measure ER-alpha signaling pathway in agonist mode. ER-alpha-UAS-bla-GripTite HEK 293 cells were used with assay medium containing 2% charcoal/dextran treated FBS, 0.1 mM NEAA and 1 mM sodium pyruvate. Cells were cultured in this assay medium overnight in the flasks before the assay. The assay was performed in clear bottom black Greiner 1536-well plates. 17-beta-estradiol was used as a positive control in the screen. Library compounds were measured for their ability to either stimulate the reporter gene activity. Compounds were screened in a titration series in 1536-well format. […] Data was normalized relative to 17-beta-estradiol control (20 nM, 100%), and DMSO only wells (basal, 0%). Concentration-response titration points for each compound were fitted to the Hill equation yielding concentrations of half-maximal stimulation (EC50) and maximal response (efficacy) values.
qHTS protocol for ER-alpha beta-lactamase assay in agonist mode
[Step] [Parameter] [Value] [Description]
1. Reagent; 6 uL; 5000 cells/well
2. Incubation; 37 C for 4 hrs
4. Controls (17-beta-estradiol); 23 nL
- Dose response, start 1uM, 1:3 dilutions with duplicates
- Two columns with 20 and 0.5 nM (final) concentration.
5. Incubation; 37 C for 18 hrs
6. Detection reagent; 1 uL of CCF4-dye
7. Incubation; RT for 2 hrs
8. Detection; Fluorescence; Envision plate reader or Acumen plate reader

Chain of Estrogen receptor (Homo sapiens) (P03372 whole entry, looked up): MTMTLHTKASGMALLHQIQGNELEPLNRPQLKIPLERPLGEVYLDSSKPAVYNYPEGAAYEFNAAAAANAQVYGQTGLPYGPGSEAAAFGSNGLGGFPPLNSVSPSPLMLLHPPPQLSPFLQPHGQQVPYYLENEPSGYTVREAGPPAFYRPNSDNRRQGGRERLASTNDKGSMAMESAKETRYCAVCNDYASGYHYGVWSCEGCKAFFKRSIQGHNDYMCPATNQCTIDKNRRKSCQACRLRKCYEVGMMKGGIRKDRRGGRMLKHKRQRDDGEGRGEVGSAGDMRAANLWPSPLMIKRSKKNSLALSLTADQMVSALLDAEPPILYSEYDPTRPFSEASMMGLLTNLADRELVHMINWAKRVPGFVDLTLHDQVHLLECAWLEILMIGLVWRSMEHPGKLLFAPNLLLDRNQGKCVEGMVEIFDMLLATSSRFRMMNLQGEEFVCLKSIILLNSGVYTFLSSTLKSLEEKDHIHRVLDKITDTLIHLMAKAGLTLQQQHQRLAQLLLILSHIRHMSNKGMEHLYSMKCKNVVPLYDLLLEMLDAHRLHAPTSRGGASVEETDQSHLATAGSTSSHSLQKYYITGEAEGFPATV

| Compound | Potency |
| --- | --- |
| c1ccc2ccccc2c1 | inactive |
| OCl | inactive |
| NCCO/C=C/[C@H](N)C(=O)O | inactive |
| C[C@H](CCC(=O)O)[C@H]1CC[C@H]2[C@@H]3CC[C@@H]4C[C@H](O)CC[C@]4(C)[C@H]3C[C@H](O)[C@]12C | inactive |
| Cc1ccc(S(=O)(=O)NCl)cc1 | inactive |
| [O-][N+](=Nc1ccccc1)c1ccccc1 | inactive |
| CO[C@@H]1[C@H](OC(=O)/C=C/C=C/C=C/C=C/C(=O)O)CC[C@]2(CO2)[C@H]1[C@@]1(C)O[C@@H]1CC=C(C)C | inactive |
| CCCCC(CC)COS(=O)(=O)O (configuration not stated) | inactive |
| NC(N)=O | inactive |
| CC(C)O | inactive |
| OCC(O)CO | inactive |
| CC(C)CCCCCCc1ccc(O)cc1 | 2.51 µM (active) |
| NCCN | 0.199 µM (active) |
| C=C(C)C1CC=C(C)CC1 (configuration not stated) | inactive |
| OCc1ccccc1 | inactive |
| CC[C@H]1OC(=O)[C@H](C)[C@@H](O[C@H]2C[C@@](C)(OC)[C@@H](O)[C@H](C)O2)[C@H](C)[C@@H](O[C@@H]2O[C@H](C)C[C@H](N(C)C)[C@H]2O)[C@](C)(O)C[C@@H](C)CN(C)[C@H](C)[C@@H](O)[C@]1(C)O | inactive |
| CC/C=C\C/C=C\C/C=C\CCCCCCCC(=O)O | inactive |
| Cc1ccc(S(=O)(=O)O)cc1C | inactive |
| OC[C@H]1O[C@@H]2O[C@H]3[C@H](O)[C@@H](O)[C@@H](O[C@H]4[C@H](O)[C@@H](O)[C@@H](O[C@H]5[C@H](O)[C@@H](O)[C@@H](O[C@H]6[C@H](O)[C@@H](O)[C@@H](O[C@H]7[C@H](O)[C@@H](O)[C@@H](O[C@H]1[C@H](O)[C@H]2O)O[C@@H]7CO)O[C@@H]6CO)O[C@@H]5CO)O[C@@H]4CO)O[C@@H]3CO | 11.2 µM (active) |
| CC1=CCC2CC1C2(C)C (configuration not stated) | inactive |
| COC(=O)c1ccccc1O | inactive |
| CC(C)(C)CC(C)(C)c1ccc(OCCO)cc1 | inactive |
| OC[C@H]1O[C@@](CO)(O[C@H]2O[C@H](CO)[C@@H](O)[C@H](O)[C@H]2O)[C@@H](O)[C@@H]1O | inactive |
| Oc1cccc(O)c1O | 8.91 µM (active) |
| OCCOCCOCCO | inactive |
| C[C@H](CCC(=O)O)[C@H]1CC[C@H]2[C@@H]3[C@H](O)C[C@@H]4C[C@H](O)CC[C@]4(C)[C@H]3C[C@H](O)[C@]12C | inactive |
| Nc1ncnc2c1ncn2[C@H]1CC[C@@H](CO)O1 | inactive |
